Consider 40 compounds from PubChem BioAssay (NCATS).

Each structure is given as a SMILES string.

The nature of the assay: qHTS profiling for inhibitors of Plasmodium falciparum (3D7) proliferation (AID 743322).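 Also: infected erythrocytes exposed to compound for 72 h before lysis; 100% = DMSO vehicle wells and 0% = 0.29 µM artemisinin.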 The settings on record: P. falciparum 3D7 proliferation; at 28.7 µM (top of the series). The source says: Plasmodium falciparum is a virulent malarial parasite that kills 1-2 million people worldwide each year. Transmitted by mosquitoes, the sporozoite form of the parasite enters the blood stream to infect hepatocytes, where they become merozoites that infect red blood cells (erythrocytes). Within erythrocytes, merozoites begin a […] cycle of growth and division, after which the parasite is released to infect new red blood cells. Gametocytes, which form within erythrocytes as well, circulate in the bloodstream and are ingested by the mosquito, thereby completing the life cycle. To profile malarial isolates for differential chemical responses and to identify inhibitors of malarial growth, an assay that measures P. falciparum growth and replication within erythrocytes was employed. This assay uses a DNA binding fluorescent dye (SYBR Green) to detect parasite DNA following cell lysis. Because mature erythrocytes lack DNA, only Plasmodium-derived DNA is detected.
The SYBR Green viability assay was adapted from a method described previously (Plouffe et al., 2008). For screening 3 ul culture medium was dispensed into 1536 well black clear bottom plates (Aurora Biotechnologies) using a Multidrop Combi (Thermo Fisher Scientific Inc.), 23 nL compounds in DMSO were added by a pin tool (Kalypsys), and 5 ul of erythrocytes infected with P. falciparum (0.3% parasitemia, 2.5% hematocrit final concentration) were added. The plates were incubated at 37 C in a humidified incubator in 5% CO2 for 72 h, and 2 ul lysis buffer (20 mM Tris HCl, 10 mM EDTA, 0.16% saponin, 1.6% triton X, 10X SYBR Green I supplied as 10,000X […] by Invitrogen) was added to each well. The plates were mixed for 25 sec with gentle shaking and incubated overnight at room temperature in the dark. The following morning, fluorescence intensity at 485(14) nm excitation and 535(25) nm emission wavelengths was measured on an EnVision (Perkin Elmer) plate reader. Plate reads were normalized relative to the control inhibitor (0.29 uM artemisinin) and vehicle (DMSO) wells present on each plate and then corrected by an algorithm using vehicle-only control plates at the beginning and end of the compound plate stack.
For `COc1cc(=C2C=c3ccccc3=N2)[nH]c1=Cc1[nH]c(C)cc1C`, the remaining parasite growth % (stronger effect = lower value) worked out at 2.05%. `C[C@@H](Oc1cc(-c2cnn(C3CCNCC3)c2)cnc1N)c1c(Cl)ccc(F)c1Cl`: the remaining parasite growth % (stronger effect = lower value) is -1.04%. For `c1nc2nc(Nc3ccc(N4CCOCC4)cc3)nc(NC3CCCCC3)c2[nH]1`, the remaining parasite growth % (stronger effect = lower value) amounted to 4.62%. For `N#CCNC(=O)c1ccc(-c2ccnc(Nc3ccc(N4CCOCC4)cc3)n2)cc1` the value was 5.35%.

Turning to `CC(C)c1ccccc1Cc1cc(C(=O)Nc2ccc(S(=O)(=O)c3ccccc3C(C)(C)C)cc2)c(O)c(O)c1O`, the remaining parasite growth % (stronger effect = lower value) was found to be 0.404%. The same measure for `O=C(NCCS(=O)(=O)c1ccc(C(F)(F)F)cn1)c1ccc(Cl)cc1`: 98.8%. For `CN1CCC(CNc2ccc3ncc(-c4cccc(OC(F)(F)F)c4)n3n2)CC1` the value was -1.19%; for `C[C@@]12O[C@@H](C[C@]1(O)CO)n1c3ccccc3c3c4c(c5c6ccccc6n2c5c31)CNC4=O`, -0.0626%.

In the case of `CC(C)(C)c1cc(NC(=O)Nc2ccc(-c3cn4c(n3)sc3cc(OCCN5CCOCC5)ccc34)cc2)no1`, the remaining parasite growth % (stronger effect = lower value) is -1.57%.

Consider `CC(C)(C)OC(=O)Nc1ccc(-c2cc(C(=O)NCCCCCCC(=O)NO)no2)cc1`, for which the remaining parasite growth % (stronger effect = lower value) was -1.38%. For `Nc1cc(C(F)(F)F)c(-c2cc(N3CCOCC3)nc(N3CCOCC3)n2)cn1` the value was 90.8%. For `Cc1[nH]nc2ccc(-c3cncc(OC[C@@H](N)Cc4ccccc4)c3)cc12` the value was 30.1%; for `Cc1cnc(-c2cnc(NCCNc3ccc(C#N)cn3)nc2-c2ccc(Cl)cc2Cl)[nH]1`, 89%. The same measure for `CCOc1cc2ncc(C#N)c(Nc3ccc(F)c(Cl)c3)c2cc1NC(=O)C=CCN(C)C`: -0.461%.

In the case of `CN1CCN(c2cc(C(=O)Nc3ccc4c(c3)-c3c(c(C(N)=O)nn3-c3ccc(F)cc3)CC4)c(Cl)cn2)CC1`, the remaining parasite growth % (stronger effect = lower value) was -2.46%. For `O=C(c1ccc(Nc2nccc(-c3cc4ccccc4s3)n2)cc1)N1CCC(N2CCCC2)CC1` the value was -2.23%; for `CCN(CC)CCCCNc1ncc2cc(-c3cc(OC)cc(OC)c3)c(NC(=O)NC(C)(C)C)nc2n1`, -0.484%; for `Cc1cc(Nc2cc(NC(=O)c3c(Cl)cccc3Cl)ccn2)nc(N)n1`, 0.674%. The same measure for `CC(=O)Nc1sc2c(c1-c1nc3ccccc3s1)CNC2`: 100%. On to `COC(=O)c1ccc2c(C(=Nc3ccc(N(C)C(=O)CN4CCN(C)CC4)cc3)c3ccccc3)c(O)[nH]c2c1`, for which the remaining parasite growth % (stronger effect = lower value) stood at 0.245%. For `C=CCn1c(=O)c2cnc(Nc3ccc(N4CCN(C)CC4)cc3)nc2n1-c1cccc(C(C)(C)O)n1` the value was 11.1%; for `CC[C@@H]1C(=O)N(C)c2cnc(Nc3ccc(C(=O)NC4CCN(C)CC4)cc3OC)nc2N1C1CCCC1`, 0.0061%. For `CCCCCN(CCC12CC3CC(CC(C3)C1)C2)C(=O)NCCCc1ccncc1` the value was 7.44%; for `Clc1ccc2ncc(-c3cccc(NC4CNC4)n3)n2c1`, 5.93%; for `Cc1cnc(Nc2ccc(F)cc2Cl)nc1-c1c[nH]c(C(=O)N[C@H](CO)c2cccc(Cl)c2)c1`, 7.37%. On to `C=CC(=O)Nc1cc2c(Nc3ccc(F)c(Cl)c3)ncnc2cc1OCCCN1CCOCC1`, for which the remaining parasite growth % (stronger effect = lower value) is -0.797%.

In the case of `O=C(O)c1ccc2c(c1)nc(Nc1cccc(Cl)c1)c1ccncc12`, the remaining parasite growth % (stronger effect = lower value) came to 9.86%. On to `CNC(=O)c1cc(Oc2ccc(NC(=O)Nc3cc(C(C)(C)C)nn3-c3ccc4ncccc4c3)c(F)c2)ccn1`, for which the remaining parasite growth % (stronger effect = lower value) turned out to be 26.7%.

`C=C1C(=CC=C2CCCC3(C)[C@@H]([C@H](C)C=CC=CC(O)(CC)CC)CC[C@@H]23)C[C@@H](O)C[C@@H]1O` (stereo not given in full): the remaining parasite growth % (stronger effect = lower value) was determined as 65.1%. The same measure for `C[C@]1(CO)CN(c2cc(C(=O)Nc3ccc4c(c3)-c3c(c(C(N)=O)nn3-c3ccc(F)cc3)CC4)c(Cl)cn2)C[C@@]1(C)CO`: 50.5%. For `O=C(C=Cc1cccnc1)NCCCCC1CCN(C(=O)c2ccccc2)CC1` the value was 81.9%; for `C1Cc2[nH]nc(-c3nn[nH]n3)c2C1`, 48.8%; for `Nc1ccccc1NC(=O)c1ccc(CNC(=O)OCc2cccnc2)cc1`, 99.2%.

With `O=C(O)[C@H](Cc1c[nH]c2ccccc12)N1C(=O)c2ccccc2C1=O`, the remaining parasite growth % (stronger effect = lower value) stood at 105%. For `CC(NCc1ccc2c(c1)nc(NC(=O)c1ccc(-c3cn[nH]c3)s1)n2CC(C)(C)O)C(C)(C)C` (stereo not given) the value was -1.9%; for `CC1(O)CC(c2nc(-c3ccc4ccc(-c5ccccc5)nc4c3)c3c(N)nccn23)C1` (stereo not given), 0.533%. Consider `CC(C)(O)CCc1ccc(OCc2cc(-c3cccc(OC(F)F)c3)c3ncccc3c2)cc1`, for which the remaining parasite growth % (stronger effect = lower value) came out at 37.5%. Consider `O=C(C=Cc1c(C(=O)O)[nH]c2cc(Cl)cc(Cl)c12)Nc1ccccc1`, for which the remaining parasite growth % (stronger effect = lower value) was 118%. For `Cc1[nH]c2ccccc2c1CCNCc1ccc(C=CC(=O)NO)cc1` the value was -0.764%; for `CN(C)CC=CC(=O)Nc1cc2c(Nc3ccc(F)c(Cl)c3)ncnc2cc1O[C@H]1CCOC1`, -0.281%.
